Inconclusive results are not listed. Entries that show only a call come without a potency. Active and inactive are the calls of the source. Calls come from the whole dose curve; as a rule, active = well fitted activation curve with a large enough effect in the repeat runs; inconclusive = weak or mixed curves; inactive = flat fitted curve, though single readings scatter.
Assay: A CellTox Green Cytotoxicity Assay to monitor cytotoxicity in HepG2 cells - 24 hour (AID 1224878); note: nearly all actives have a fitted effect of over 45% in size
Conditions: CellTox Green fluorescence; series mostly up to 76.8 µM
Outline: (§1)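 Real-time, homogeneous cytotoxicity readout: dead-cell DNA staining by CellTox Green in HepG2 monolayers, fluorescence measured at timed intervals up to 40 h of continuous compound exposure.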
Potency is the fitted concentration of half-maximal effect.

| SMILES | Potency | cytotoxicity |
| --- | --- | --- |
| CCCCCl | inactive |  |
| CC(C)(C)NCC(O)c1cc(Cl)c(N)c(C(F)(F)F)c1 (centres undefined) | inactive |  |
| O=C(Cc1ccccc1)OCCc1ccccc1 | inactive |  |
| N#CC(C#N)=C(C#N)C#N | inactive |  |
| O=C(O)COc1cc(Cl)c(Cl)cc1Cl | inactive |  |
| CCCC(C)(COC(N)=O)COC(=O)NC(C)C (centres undefined) | inactive |  |
| CN1CC[C@]23c4c5ccc(O)c4O[C@H]2[C@@H](O)C=C[C@H]3[C@H]1C5 | inactive |  |
| CCOP(=S)(S)OCC | inactive |  |
| C=CCc1ccccc1O | inactive |  |
| CC(C)(C)OOC(C)(C)CCC(C)(C)OOC(C)(C)C | inactive |  |
| O=S(=O)(c1ccccc1)c1ccccc1 | inactive |  |
| Nc1c(Br)cc(Br)c2c1C(=O)c1ccccc1C2=O |  | -5.93% [at 15.8 µM] (inactive) |
| O=C(O)c1ccc(=O)[nH]c1 | inactive |  |
| CCNC(=O)NC(=O)/C(C#N)=N/OC | inactive |  |
| C=CCOCC1CO1 (centres undefined) | inactive |  |
| CCCSP(=S)(OCC)Oc1ccc(SC)cc1 (centres undefined) | inactive |  |
| CCOP(=S)(OCC)Oc1ccc(S(C)=O)cc1 (centres undefined) | inactive |  |
| C=C(C)C(=O)OCCCCOC(=O)C(=C)C | inactive |  |

| SMILES | Potency | cytotoxicity |
| --- | --- | --- |
| C=C(Cl)Cl | inactive |  |
| Clc1ccc(Cl)c(Cl)c1 | inactive |  |
| NNCCO | inactive |  |
| O=C(N[C@H]1CN2CCC1CC2)c1ccc2c(c1)OCCO2 | inactive |  |
| ClCc1ccccc1Cl | inactive |  |
| Nc1ccccc1C(=O)OCCc1ccccc1 | 21.9 µM (active) |  |
| O=C=NC1CCCCC1 | inactive |  |
| c1ccc2c(c1)sc1ccccc12 | inactive |  |
| N#CC1(N=NC2(C#N)CCCCC2)CCCCC1 | inactive |  |
| CCOC(C(=O)OCCN(C)C)(c1ccccc1)c1ccccc1 | inactive |  |
| CC1(C)CC(=O)CC(C)(C)N1[O] | inactive |  |
| Nc1cc(Cl)cc(C(=O)O)c1Cl | inactive |  |
| C[C@H]1[C@@H]2Cc3ccc(O)cc3[C@@]1(C)CCN2C | inactive |  |
| CCCCCCCCCCCCN(C)C | inactive |  |
| CC(C)(C)NCC(O)c1ccccc1Cl (centres undefined) | inactive |  |
| COc1cc(C[C@@H](C)N)c(OC)cc1Br | inactive |  |
| CC(C)CCCCCCCOC(=O)c1ccccc1C(=O)OCCCCCCCC(C)C | inactive |  |
| C1CS1 | inactive |  |

Assay: A CellTox Green Cytotoxicity Assay to monitor cytotoxicity in HepG2 cells - 40 hour (AID 1224879); note: nearly all actives have a fitted effect of over 40% in size
Conditions: CellTox Green fluorescence; series mostly up to 76.8 µM
Outline: as §1

| SMILES | Potency | cytotoxicity increase |
| --- | --- | --- |
| CCCCCl | inactive |  |
| CC(C)(C)NCC(O)c1cc(Cl)c(N)c(C(F)(F)F)c1 (centres undefined) | inactive |  |
| O=C(Cc1ccccc1)OCCc1ccccc1 | inactive |  |
| N#CC(C#N)=C(C#N)C#N | inactive |  |
| O=C(O)COc1cc(Cl)c(Cl)cc1Cl | inactive |  |
| CCCC(C)(COC(N)=O)COC(=O)NC(C)C (centres undefined) | inactive |  |
| CN1CC[C@]23c4c5ccc(O)c4O[C@H]2[C@@H](O)C=C[C@H]3[C@H]1C5 | inactive |  |
| CCOP(=S)(S)OCC | inactive |  |
| C=CCc1ccccc1O | inactive |  |
| CC(C)(C)OOC(C)(C)CCC(C)(C)OOC(C)(C)C | inactive |  |
| O=S(=O)(c1ccccc1)c1ccccc1 | inactive |  |
| Nc1c(Br)cc(Br)c2c1C(=O)c1ccccc1C2=O |  | -11% [at 15.8 µM] (inactive) |
| O=C(O)c1ccc(=O)[nH]c1 | inactive |  |
| CCNC(=O)NC(=O)/C(C#N)=N/OC | inactive |  |
| C=CCOCC1CO1 (centres undefined) | inactive |  |
| CCCSP(=S)(OCC)Oc1ccc(SC)cc1 (centres undefined) | inactive |  |
| C=C(C)C(=O)OCCCCOC(=O)C(=C)C | inactive |  |

| SMILES | Potency | cytotoxicity increase |
| --- | --- | --- |
| C=C(Cl)Cl | inactive |  |
| Clc1ccc(Cl)c(Cl)c1 | inactive |  |
| NNCCO | inactive |  |
| O=C(N[C@H]1CN2CCC1CC2)c1ccc2c(c1)OCCO2 | inactive |  |
| ClCc1ccccc1Cl | inactive |  |
| Nc1ccccc1C(=O)OCCc1ccccc1 | 21.9 µM (active) |  |
| O=C=NC1CCCCC1 | inactive |  |
| c1ccc2c(c1)sc1ccccc12 | inactive |  |
| N#CC1(N=NC2(C#N)CCCCC2)CCCCC1 | inactive |  |
| CCOC(C(=O)OCCN(C)C)(c1ccccc1)c1ccccc1 | inactive |  |
| CCC[N+](CCC)(CCC)CCC | inactive |  |
| Nc1cc(Cl)cc(C(=O)O)c1Cl | inactive |  |
| C[C@H]1[C@@H]2Cc3ccc(O)cc3[C@@]1(C)CCN2C | inactive |  |
| CC(C)(C)NCC(O)c1ccccc1Cl (centres undefined) | inactive |  |
| CCCCNC(=O)OCC#CI | 49 µM (active) |  |
| CC(C)CCCCCCCOC(=O)c1ccccc1C(=O)OCCCCCCCC(C)C | inactive |  |
